Consider 112 compounds from PubChem BioAssay AID488890 (Southern Research Specialized Biocontainment Screening …, 2010).

Screen size: about 320,000 compounds; about 1,300 (0.41%) were called active. Roughly 3% stayed inconclusive and do not appear here. How the calls were made is not given here. A selection follows. Entries with a potency or affinity are not part of this list.

A short description of this experiment: growth inhibition of non-replicating M. tuberculosis (AID 488890).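 Further: plate controls were DMSO cells for no effect and high antibiotic wells for full effect.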 The conditions noted are these: Mycobacterium tuberculosis non-replicating, at 25 µM, stronger effect = higher value.
Regarding `CCOC(=O)C1(Cc2cccc(Cl)c2)CCCN(C(=O)c2ccoc2C)C1` (configuration not stated), the inhibition is 33.8%.
Take `CCOC(=O)NC(CC(=O)O)c1ccc(OC)cc1` (configuration not stated): the inhibition is -4.02%.
The value for `CCn1c(C)nc2cc(C(=O)N/N=C/c3ccc(N4CCOCC4)cc3)ccc21` was 33%; that for `c1ccc2c(c1)CC(N1CCCCC1)c1ccccc1S2` (configuration not stated) was 72.9%.
For `CN1CCN(C2Cc3ccccc3Sc3ccc(Cl)cc32)CC1` (configuration not stated) the value was 76.8%; for `CCOC(=O)C1(Cc2ccc(OC)cc2)CCN(C(=O)c2cncs2)CC1`, -27.1%; for `CCOC(=O)c1ccc(NC(=O)NCc2ccncc2)cc1`, 15.4%.
With `CCc1ccc(N2C(=O)c3cc(N4CCOCC4)c([N+](=O)[O-])cc3C2=O)cc1`, the inhibition turned out to be 1.14%.
`O=[N+]([O-])c1ccc(CSc2nnc3ccccn23)cc1`: the inhibition worked out at 1.79%.
In the case of `CCc1ccc(NC(=O)CCCn2nc(CC)n3c(cc4occc43)c2=O)cc1`, the inhibition is 21.1%.
The value for `CSc1ccc(CCNC(=O)CCc2nnc3ccc(N4CCC5(CC4)OCCO5)nn23)cc1` was 11.6%; that for `Cc1nc2ccc([N+](=O)[O-])cc2c(=O)n1Cc1ccc(Cl)cc1` was -5.97%; that for `COc1ccccc1-c1nc2ccc(Cl)cc2c(=O)n1O` was 11.4%.
As for `O=c1c2ccccc2nc(-c2ccc([N+](=O)[O-])cc2)n1-c1ccccc1`, the inhibition is -1.75%.
For `O=C(Nn1c(-c2ccc(Br)cc2)nc2ccccc2c1=O)c1ccc([N+](=O)[O-])cc1` the value was 20.4%; for `Nn1c(-c2ccccc2)nc2cc(Cl)ccc2c1=O`, -0.74%.
For the compound `Cc1ccc(-c2nc3ccc(Cl)cc3c(=O)n2O)cc1`, the inhibition came to 69.6%.
`Cc1nc2ccc([N+](=O)[O-])cc2c(=O)n1Cc1ccc(Br)cc1`: the inhibition was -9.44%.
For `Cc1nc2ccc(Cl)cc2c(=O)n1-c1ccc([N+](=O)[O-])cc1`, the inhibition was 36.5%.
For the compound `CCCNC(=O)c1ccc(Cn2c(=S)[nH]c3c([nH]c4ccc(OC)cc43)c2=O)cc1`, the inhibition was -43.9%.
Regarding `CC1Cc2cc(S(=O)(=O)N3CCN(c4ccccc4F)CC3)ccc2N1C(=O)C1CC1` (configuration not stated), the inhibition is 31.8%.
On to `CC1Sc2ccc(S(=O)(=O)CCC(=O)N3CCN(c4ccccc4)CC3)cc2NC1=O` (configuration not stated), for which the inhibition is 12.1%.
`COC(=O)C1=C(C)NC(=O)CC1c1cc2c(cc1Br)OCO2` (configuration not stated): the inhibition is -0.49%.
On to `Cc1ccccc1C(=O)N1CCN(c2ncccn2)CC1`, for which the inhibition was -10.1%.
Turning to `CCOC(=O)c1ccc(S(=O)(=O)NC2CC2)cc1`, the inhibition was determined as 0.31%.
For `COc1ccc(COC(=O)CN2C(=O)NC3(CC(C)CC(C)(C)C3)C2=O)cc1F` (configuration not stated) the value was 7.47%; for `CC(C)C[C@H](NC(=O)c1nc[nH]c1C(=O)NCCCCCN)C(=O)OCc1ccccc1`, 18.5%; for `CCN(CC(=O)Nc1ccc(OC)cc1)C(=O)c1cc2c(s1)CCCCC2`, 12.4%.
Turning to `CSc1nnc(SCC(=O)Nc2ccc3[nH]c(=O)[nH]c3c2)s1`, the inhibition is -17%.
Consider `COc1ccccc1NC(=O)CN1C(=O)COc2ccc(S(=O)(=O)N3CCC(C)CC3)cc21`, for which the inhibition came to 9.4%.
As to `O=S(=O)(c1cccc2nsnc12)N1CCc2ccccc2C1`, the inhibition is 3.1%.
For `CC1CCCN(CCOCCSc2ccccc2)C1` (configuration not stated) the value was 13.4%.
With `Clc1ccc(SCCCN2CCCCC2)cc1`, the inhibition came to 5.39%.
In the case of `COc1ccc(S(=O)(=O)N2CCCC(C(=O)NC3CCCCC3)C2)cc1` (configuration not stated), the inhibition is -6.21%.
For the compound `COC(=O)CN(C#N)c1nc(OC)nc(N(C)C)n1`, the inhibition came to 2.2%.
For the compound `CCOC(=O)CN(C#N)c1nc(C)cc(C)n1`, the inhibition is 1.75%.
In the case of `CCOc1ccccc1OCC(=O)Nc1nc2ccccc2[nH]1`, the inhibition turned out to be 34.2%.
With `O=C(COc1ccccc1)Nc1nc2ccccc2[nH]1`, the inhibition is 75.5%.
As for `CN(c1cccc(Cl)c1)S(=O)(=O)c1cccc(C(=O)Nc2nc3ccccc3[nH]2)c1`, the inhibition stood at 7.4%.
For `CCOc1ccccc1OCCCC(=O)Nc1nc2ccccc2[nH]1` the value was 12.7%; for `COc1ccc(Cl)cc1C(=O)Nc1nc2ccccc2[nH]1`, 62.4%.
With `O=C(COc1cccc2ccccc12)Nc1cc(Cl)ccc1C(=O)O`, the inhibition turned out to be 69.4%.
Regarding `COc1ccc(C(=O)Nc2nc3ccccc3[nH]2)cc1OC`, the inhibition turned out to be 22.2%.
Take `O=C(COc1ccccc1C(=O)O)Nc1cccc2ccccc12`: the inhibition stood at 15.8%.
With `CCN(CC)S(=O)(=O)c1ccc(NC(=O)c2cccs2)cc1`, the inhibition is -5.05%.
Regarding `O=C(COc1ccccc1C(=O)Nc1ccccc1)c1ccc(F)cc1`, the inhibition is 2.88%.
`Cc1sc(NC(=O)C2CSC3(C)CCC(=O)N23)nc1-c1ccc(F)cc1` (configuration not stated): the inhibition is 23.3%.
With `CNC(=O)C1CCC(=O)N1Cc1ccccc1Cl` (configuration not stated), the inhibition was -5.58%.
The value for `Cc1[nH]c2ccccc2c1CC#N` was -7.72%.
Consider `COC(=O)CNC(=O)COC(=O)/C=C/c1cccs1`, for which the inhibition was -8.45%.
With `COc1ccc(/C=C2\N=C(C(C)(C)C)OC2=O)c(OC)c1`, the inhibition was 64.4%.
As to `CN(C)c1ccc(C=C2C(=O)OC(C)(C(C)(C)C)OC2=O)cc1` (configuration not stated), the inhibition is -8.32%.
For the compound `CCN(C[C@H]1N[C@@](C)(C(=O)OC)[C@H]2C(=O)N(C)C(=O)[C@@H]12)C(=O)C1CCCCC1`, the inhibition amounted to 1.05%.
Turning to `CS(=O)(=O)Nc1ccccc1C(=O)NC1CC2CCC1C2` (configuration not stated), the inhibition is -26.9%.
Take `COc1ccc(NC(=O)Cn2c(=O)n(CC3CCCO3)c(=O)c3cc(OC)c(OC)cc32)cc1OC` (configuration not stated): the inhibition turned out to be 3.8%.
Take `COC(=O)c1ccccc1OCCOCCOc1cccc2cccnc12`: the inhibition was -0.9%.
Take `O=C1OCCC1Sc1nnc(-c2ccc3c(c2)OCO3)o1` (configuration not stated): the inhibition came to 0.17%.
The value for `O=C(c1ccc(Cl)cc1)N1CCCCC(Sc2nnc(-c3ccc4c(c3)OCO4)o2)C1=O` (configuration not stated) was 17.2%; that for `Cc1ccc(S(=O)(=O)N(C)C)cc1-n1c(SCC(=O)Nc2ccc(F)cc2)nc2ccccc2c1=O` was 26.8%; that for `CC(=O)/C=C\c1ccccc1OC(=O)c1cc2ccccc2oc1=O` was 18%.
For `COC(=O)c1ccccc1OC(=O)c1cc2ccccc2oc1=O` the value was 17.4%; for `Cc1ccc(NC(=O)C2(S(=O)(=O)c3ccc(C)cc3)CC2)cc1`, 7.01%.
As to `CCCC(=O)Nc1ccc(C(=O)NNC(=S)NC(=O)c2cccs2)cc1`, the inhibition was -6.93%.
As for `CCCCOc1ccc(C(=O)NCC(=O)NNC(=O)c2ccco2)cc1`, the inhibition came to 9.92%.
Turning to `CCCOc1ccc(C(=O)Nc2ccc(NC(=O)c3cccs3)cc2)cc1`, the inhibition is -8.66%.
With `COc1ccc(C(=O)NC(=S)NNC(=O)c2ccco2)cc1`, the inhibition was 78.5%.
On to `c1cnc2c(OCc3cn4cccnc4n3)cccc2c1`, for which the inhibition was determined as 24.9%.
For `CCC(C(=O)NCc1ccco1)N(C(=O)CNS(=O)(=O)c1ccccc1)C1CCCCC1` (configuration not stated), the inhibition amounted to 18.4%.
Take `COc1ccc(-n2c(SCC(=O)O)nnc2-c2ccc(NC(=O)c3ccccc3)cc2)cc1`: the inhibition was 9.48%.
For `COc1ccc(NCc2nnc(-c3ccccc3)o2)cc1` the value was 69.4%; for `Cc1nnc(SCc2ccc([N+](=O)[O-])cc2)o1`, 16.4%; for `COc1ccc(-c2nnc(SCc3cc(C)cc(C)c3)o2)cc1`, 42.9%.
As to `COc1ccc(-c2nnc(SCC#N)o2)cc1`, the inhibition was 65.7%.
For the compound `CCOc1ccc(-c2nnc(-c3ccc(OC)cc3)o2)cc1`, the inhibition is 53.7%.
For `CCCc1nnc(-c2cc(OC)c(OC)c(OC)c2)o1`, the inhibition came to 7.1%.
As for `COc1ccc(-c2ccc(-c3nnc(Cc4ccc(OC)c(OC)c4)o3)cc2)cc1`, the inhibition came to 15.8%.
As for `CC(=O)CSc1nnc(Cc2ccc([N+](=O)[O-])cc2)o1`, the inhibition amounted to 70.9%.
On to `Cn1c(=O)c(=O)n(C)c2cc(S(=O)(=O)N3CCOCC3)ccc21`, for which the inhibition was -6.34%.
`COC(=O)c1cc(S(=O)(=O)NCc2ccccc2Cl)c[nH]1`: the inhibition is -3.81%.
As for `Cc1ccc2c(c1)N(S(=O)(=O)c1ccc(CN3C(=O)c4cccnc4C3=O)cc1)CCO2`, the inhibition worked out at 15.3%.
For the compound `Cn1c(SCc2cccnc2)nc2cccnc21`, the inhibition is -20.7%.
As to `CC/C(=N\N=C1\SC(C)C(=O)N1Cc1ccco1)c1ccccc1` (configuration not stated), the inhibition was found to be 32%.
As to `COc1ccccc1CNC(=O)c1cnn2c(C(F)F)cc(C)nc12`, the inhibition is 24.9%.
As for `COc1ccccc1N1CCN(S(=O)(=O)CCNC(=O)C2CC2)CC1`, the inhibition was -6.08%.
Take `COc1ccc(-c2cc(C(F)F)n3ncc(C(=O)Nc4cnn(Cc5ccccc5)c4)c3n2)cc1`: the inhibition is -6.39%.
Consider `Fc1ccc(-c2nnc(Cc3nnc(-c4ccc(F)cc4)o3)o2)cc1`, for which the inhibition is -8.26%.
For `c1ccc(OCc2nnc(-c3ccccc3)o2)cc1` the value was 62.3%.
Regarding `Cc1cccc(NCc2ccccc2O)c1C`, the inhibition was 12.1%.
Turning to `O=[N+]([O-])c1ccc(Cc2nnc(-c3ccc(F)cc3)o2)cc1`, the inhibition was found to be 72.1%.
For `c1ccc(CN2CCN(Cc3nnc(-c4ccccc4)o3)CC2)cc1` the value was 30.8%.
As to `COc1ccc(OC)c(NCc2nnc(-c3ccccc3)o2)c1`, the inhibition was found to be 77%.
On to `O=[N+]([O-])c1ccc(Cc2nnc(-c3ccccc3Cl)o2)cc1`, for which the inhibition is 34.9%.
For the compound `Clc1ccccc1OCc1nnc(-c2ccccc2Br)o1`, the inhibition stood at 29.1%.
As to `O=C(Nc1nn(Cc2ccc(Cl)cc2)cc1Br)c1ccc(COc2ccccc2Cl)o1`, the inhibition is 44.8%.
For `CCc1cc(CC)c(/C=N/NC(N)=O)c(CC)c1` the value was 6.49%; for `COc1ccc(-n2cnc3sc4c(c3c2=O)CCCC4)cc1`, 26%.
Take `CC(C)c1nnc(NC(=O)CN2C(=O)c3ccccc3C2=O)s1`: the inhibition was -1.11%.
Regarding `Cc1ccc(-n2ncc(C(=O)N3CCN(C(=O)c4ccco4)CC3)c2C2CCN(C(=O)OC(C)(C)C)CC2)cc1C`, the inhibition was -1.31%.
On to `O=C(C1CCC1)N1CCc2cc(S(=O)(=O)NCCCN3CCCCC3)ccc21`, for which the inhibition was -2.13%.
Consider `CCOC(=O)c1c(NC(=O)Nc2ccc(F)cc2)sc2c1CCN(C)C2`, for which the inhibition came out at 0.96%.
As for `C=CCn1c(O)c(C(CC)=NCCc2c[nH]c3ccccc23)c(=O)[nH]c1=O`, the inhibition was 18.7%.
As for `Clc1ccc(-c2nnc(C3CC3)o2)cc1`, the inhibition is 63%.
`O=[N+]([O-])c1cccc(-c2nnc(C3CC3)o2)c1`: the inhibition stood at 8.89%.
Take `COc1cc(NC(=O)c2ccc(Cl)cc2)c(Cl)cc1NC(=O)c1cccnc1`: the inhibition was -8.85%.
In the case of `Cc1ccccc1CN1CCC(C(=O)Nc2ccc(Oc3cccnc3)cc2)CC1`, the inhibition was determined as 30.1%.
Turning to `COc1cccc(O)c1CN1CCC(C(=O)Nc2ccc(Oc3cccnc3)cc2)CC1`, the inhibition was found to be 19.3%.
Turning to `CC1Cc2ccccc2N1C(=O)CO/N=C/c1ccccc1OC(F)F` (configuration not stated), the inhibition is -12.1%.
`C=CCn1c(O)c(N=NC(=O)C(O)c2ccccc2)c2ccccc21` (configuration not stated): the inhibition was found to be 15.4%.
As for `CC(C)(C)NC(=O)CN(C(=O)c1snc(C(=O)NC2CCCCC2)c1N)c1ccc(F)cc1`, the inhibition is -3.77%.
In the case of `CCOC(=O)c1snc(C(=O)NC2CCCCC2)c1N`, the inhibition was 64.4%.
As for `CC(OC(=O)c1snc(C(=O)NC2CCCCC2)c1N)C(=O)NC(C)(C)C` (configuration not stated), the inhibition was 48.2%.
`CC(OC(=O)c1snc(C(=O)NC2CCCCC2)c1N)C(=O)NC1CCCCC1` (configuration not stated): the inhibition was -11.8%.
